Drawing on PubChem BioAssay (EPA / NIEHS), this text covers outcome and AC50 for 27 molecules.

Inconclusive results are not listed. Calls of active or inactive are those of the source. The calls were made as follows: active = hit-call score of the fitted dose curve at least 0.9, where 1 is the maximum; inconclusive = response in the unintended direction; inactive = score below 0.9.

Read-out in this experiment: ABC Transporter (ABCB11), ABCB11 (gene 8647)
The experiment in a line: CLD_ABCB11_48hr: CellzDirect (CLD) Gene Expression Assay for ABC Transporter (ABCB11) at 48 hours (AID 2283697). As to the method:
CLD_48hr is a cell-based, multiplexed-readout assay that uses hepatocyte, a human liver primary cell, with measurements taken at 48 hours after chemical dosing in a 96-well plate.CLD_ABCB11_48hr is one of 16 assay component(s) measured or calculated from the CLD_48hr assay. It is designed to make measurements of mRNA induction, a form of inducible reporter, as detected with chemiluminescence signals by Quantitative Nuclease Protection Assay (qNPA) technology.Data from the assay component CLD_ABCB11_48hr was analyzed at the endpoint, CLD_ABCB11_48hr, in the positive analysis fitting direction relative to DMSO as the negative control and baseline of activity. Using a type of inducible reporter, gain-of-signal activity can be used to understand changes in the reporter gene as they relate to the gene ABCB11. Furthermore, this assay endpoint can be referred to as a primary readout. To generalize the intended target to other relatable targets, this assay endpoint is annotated to the transporter intended target family, where subfamily is ABC transporter.
Human hepatocyte cultures were treated daily for two consecutive days with fresh dosing solutions containing appropriate concentrations of the 320 ToxCast chemicals (chemical identities were blinded to CellzDirect and other ToxCast collaborators), vehicle control (0.2% DMSO), and positive control inducers as summarized in Table 1. Due to the large number of treatment groups and chemicals examined, the ToxCast chemicals were divided into two groups (spanning two independent cultures of hepatocytes from separate donor preparations (Hu778: ToxCast plates 1 and 2; Hu776: ToxCast plates 3 and 4). Each preparation of human hepatocyte cultures was treated with respective vehicle control, medium only control, set of six positive controls/reference chemicals for the five hepatic receptor pathways, and a subset of eight of the ToxCast chemicals (indoxacarb, pyrithiobac-sodium, norflurazon, cyhalofop-butyl, methomyl, thiram, acetochlor, and propiconazole). These replicate data, coupled with internal replicates designed within the blinded ToxCast chemical library, provided additional data to evaluate interindividual differences between hepatocyte preparations and their potential impact on chemical profiles.Cell morphology and integrity were evaluated using phase-contrast microscopy as an indicator of hepatocyte cell health (Tyson & Green, 1987). Cultures for each treatment group (i.e., media, vehicle [0.2% DMSO], positive control inducers [multiple concentrations], and the ToxCast chemicals [multiple concentrations]) were observed and cell morphology was assessed relative to vehicle control cultures at each harvest time point (0, 6, 24, or 48 h). […] Images were evaluated at the conclusion of the study to assess changes in cell integrity and account for the effects of chemical exposure on uncharacteristic changes in concentration-dependent gene expression profiles. The results from these determinations of apparent cytotoxicity were annotated (yes/no) alongside the corresponding qNPA data for reference.At the conclusion of each treatment period, hepatocyte cultures (96-well) were washed with 1 volume of HBSS, lysed by addition of 25 ul ArrayPlate lysis buffer (HTG, Tucson, AZ), and 70 ul/well of Denaturation Oil, denatured by incubation at 95C for 10 min, and frozen at approximately -70C until analysis by nuclease protection assay (qNPA) (Roberts et al., 2007). For qNPA analysis, cell lysates were thawed at 50C for approximately 30 min, qNPA probes were added, and samples were incubated at 95C for 10 min to begin the detection process by denaturing the target RNA, dissociating the duplexes and secondary structure hybridization. At the conclusion of the hybridization period, S1 nuclease reagent was added to each sample to digest all nonprotected nucleotides at 50C for 60-90 min. […]
Regarding `CCOP(=O)(SC(C)CC)N1CCSC1=O` (configuration not stated), the call was inactive.

On to `CCCCSP(=O)(SCCCC)SCCCC`, for which the molecule was called inactive.

As to `CC(C)=CC1C(C(=O)OCN2C(=O)C3=C(CCCC3)C2=O)C1(C)C` (configuration not stated), the call was inactive.

On to `CCCCOC(=O)c1ccccc1C(=O)O`, for which the outcome was inactive.

With `C[N+]1(C)CCCCC1`, the molecule was classed as inactive.

Consider `COc1cc(OC)nc(Sc2cccc(Cl)c2C(=O)O)n1`, for which the molecule was called inactive.

As to `CCC(=NOC/C=C/Cl)C1=C(O)CC(C2CCOCC2)CC1=O` (configuration not stated), the outcome was inactive.

For the molecule `CN(C)[C@@H]1C(=O)C(C(N)=O)=C(O)[C@@]2(O)C(=O)C3=C(O)c4c(O)cccc4[C@@](C)(O)[C@H]3[C@H](O)[C@@H]12`, the molecule was classed as inactive.

Regarding `CC(COc1ccc(Oc2ccccc2)cc1)Oc1ccccn1` (configuration not stated), the molecule was called inactive.

In the case of `CC[C@H](C)[C@H]1O[C@]2(C=C[C@@H]1C)C[C@@H]1C[C@@H](C/C=C(\C)[C@@H](O[C@H]3C[C@H](OC)[C@@H](O[C@H]4C[C@H](OC)[C@@H](NC)[C@H](C)O4)[C@H](C)O3)[C@@H](C)/C=C/C=C3\CO[C@@H]4[C@H](O)C(C)=C[C@@H](C(=O)O1)[C@]34O)O2`, the outcome was inactive.

With `CCOP(=S)(OCC)Oc1ccc2c(C)c(Cl)c(=O)oc2c1`, the molecule was called inactive.

`N#CSCSC#N`: the outcome was inactive.

On to `CCCSP(=O)(OCC)Oc1ccc(Br)cc1Cl` (configuration not stated), for which the call was inactive.

`COP(=O)(NC(C)=O)SC` (configuration not stated): the molecule was called inactive.

Turning to `COP(=O)(OC)SCn1c(=O)oc2cc(Cl)cnc21`, the molecule was called inactive.

As to `COP(=O)(OC)C(O)C(Cl)(Cl)Cl` (configuration not stated), the molecule was called inactive.

Turning to `CC1=NNC(=O)N(/N=C/c2cccnc2)C1`, the result was inactive.

Consider `O=c1ccc(=O)[nH][nH]1`, for which the molecule was called inactive.

By AC50 is commonly meant the midpoint of the concentration-response curve, whichever way the signal moves. As for `C=C(C)[C@H]1Cc2c(ccc3c2O[C@@H]2COc4cc(OC)c(OC)cc4[C@@H]2C3=O)O1`, the AC50 is 3.73 µM (active).

For the molecule `CCCOc1nn(C(=O)NS(=O)(=O)c2ccccc2C(=O)OC)c(=O)n1C`, the outcome was inactive.

With `CCOP(=O)(OCC)Oc1cc(C)nc(C(C)C)n1`, the call was inactive.

On to `COc1cccc(C(=O)NN(C(=O)c2cc(C)cc(C)c2)C(C)(C)C)c1C`, for which the call was inactive.

In the case of `CN(C)NC(=O)CCC(=O)O`, the call was inactive.

As to `CCOC(=O)CC(SP(=O)(OC)OC)C(=O)OCC` (configuration not stated), the outcome was inactive.

Turning to `CCOP(=S)(Oc1cnc(C(C)(C)C)nc1)OC(C)C` (configuration not stated), the molecule was classed as inactive.

On to `CCCCOC(=O)[C@@H](C)Oc1ccc(Oc2ccc(C#N)cc2F)cc1`, for which the result was inactive.

As to `CN(C)C(=O)Nc1cccc(C(F)(F)F)c1`, the result was inactive.
